Experimental data taken from the supplement of paper PMC3545927.
The other results are listed elsewhere or left out. How many sequences the whole screen found active is unknown.

Biological target: furin, P09958
Test: furin cleavage Z-score vs untreated control; higher = more cleavage, active = 3.5 or more, inactive = 1 or less, 8 variable residues between constant flanks
Method in brief: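 Cleavage by purified furin was measured on 8-mer peptides fused to a cDNA oligonucleotide and held on magnetic beads by their N-terminus. Reactions (0.01 ml, 1:10 enzyme:substrate) ran 7.5, 15 or 30 min in 50 mM HEPES pH 7.5 with CaCl2 and NaCl. Released DNA was adapter-tagged by PCR and sequenced, with read counts giving abundance. Log counts versus furin-free reactions were lowess-adjusted and scaled by median absolute deviation to give the cleavage Z-score.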

furin, P09958, sequence (P09958 whole entry): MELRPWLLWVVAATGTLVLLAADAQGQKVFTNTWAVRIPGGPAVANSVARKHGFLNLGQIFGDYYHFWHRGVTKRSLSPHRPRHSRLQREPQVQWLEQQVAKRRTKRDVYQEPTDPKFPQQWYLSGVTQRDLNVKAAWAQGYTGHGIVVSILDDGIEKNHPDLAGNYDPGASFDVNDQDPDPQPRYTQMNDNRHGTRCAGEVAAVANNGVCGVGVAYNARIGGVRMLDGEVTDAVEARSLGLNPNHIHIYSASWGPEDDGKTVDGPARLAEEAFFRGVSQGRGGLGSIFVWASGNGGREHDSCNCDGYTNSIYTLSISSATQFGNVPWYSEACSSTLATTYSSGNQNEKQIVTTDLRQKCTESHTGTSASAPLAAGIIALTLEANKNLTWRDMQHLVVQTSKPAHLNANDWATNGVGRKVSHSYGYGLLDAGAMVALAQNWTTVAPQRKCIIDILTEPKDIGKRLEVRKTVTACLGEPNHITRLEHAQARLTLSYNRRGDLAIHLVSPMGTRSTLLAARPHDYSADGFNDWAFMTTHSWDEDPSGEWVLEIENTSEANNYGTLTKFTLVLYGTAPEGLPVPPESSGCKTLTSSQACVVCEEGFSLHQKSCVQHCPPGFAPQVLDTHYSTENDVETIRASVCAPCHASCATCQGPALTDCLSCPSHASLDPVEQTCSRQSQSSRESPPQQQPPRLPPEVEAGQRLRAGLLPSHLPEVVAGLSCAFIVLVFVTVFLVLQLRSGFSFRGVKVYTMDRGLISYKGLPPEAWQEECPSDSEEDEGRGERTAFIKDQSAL

CAILNAASLAAGNASASA [HC537]
furin cleavage Z-score (7.5 min): -1.87 (inactive) | furin cleavage Z-score (15 min): -0.982 (inactive) | furin cleavage Z-score (30 min): 0.861 (inactive)

CATTPCYGSWAGNASASA [HC77]
furin cleavage Z-score (7.5 min): 0.0798 (inactive) | furin cleavage Z-score (15 min): 1.4 | furin cleavage Z-score (30 min): -0.0858 (inactive)

CALAHGVRVLAGNASASA [HC236]
furin cleavage Z-score (7.5 min): 0.101 (inactive) | furin cleavage Z-score (15 min): 1.37 | furin cleavage Z-score (30 min): 0.879 (inactive)

CAPPRRRRRSAGNASASA [FS-948]
furin cleavage Z-score (7.5 min): 8.33 (active) | furin cleavage Z-score (15 min): 8.78 (active) | furin cleavage Z-score (30 min): 7.37 (active)

CAPPWRLRRSAGNASASA [FS-1383]
furin cleavage Z-score (7.5 min): 9.19 (active) | furin cleavage Z-score (15 min): 9.31 (active) | furin cleavage Z-score (30 min): 7.39 (active)

CAPPRRRARSAGNASASA [FS-72]
furin cleavage Z-score (7.5 min): 11.2 (active) | furin cleavage Z-score (15 min): 10.8 (active) | furin cleavage Z-score (30 min): 7.57 (active)

CARSTRDRRSAGNASASA [FS-1273]
furin cleavage Z-score (7.5 min): 11.6 (active) | furin cleavage Z-score (15 min): 13.1 (active) | furin cleavage Z-score (30 min): 9.03 (active)

CAPTDPRRRSAGNASASA [HC215]
furin cleavage Z-score (7.5 min): 0.57 (inactive) | furin cleavage Z-score (15 min): 3.28 | furin cleavage Z-score (30 min): 0.563 (inactive)

CASDPCSAHLAGNASASA [HC2491]
furin cleavage Z-score (7.5 min): -0.0824 (inactive) | furin cleavage Z-score (15 min): 0.0077 (inactive) | furin cleavage Z-score (30 min): 0.561 (inactive)

CAFTPCSAHLAGNASASA [HC2467]
furin cleavage Z-score (7.5 min): -2.12 (inactive) | furin cleavage Z-score (15 min): -1.48 (inactive) | furin cleavage Z-score (30 min): -1.08 (inactive)

CATTPCSKSWAGNASASA [HC1894]
furin cleavage Z-score (7.5 min): 0.86 (inactive) | furin cleavage Z-score (15 min): -0.828 (inactive) | furin cleavage Z-score (30 min): 1.43

CALVGAPLGGAGNASASA [HC230]
furin cleavage Z-score (7.5 min): 0.473 (inactive) | furin cleavage Z-score (15 min): 0.0326 (inactive) | furin cleavage Z-score (30 min): -0.438 (inactive)

CAFYNRRRRSAGNASASA [FS-528]
furin cleavage Z-score (7.5 min): 10.4 (active) | furin cleavage Z-score (15 min): 10.5 (active) | furin cleavage Z-score (30 min): 8.75 (active)

CAEYPCHRPSAGNASASA [HC2329]
furin cleavage Z-score (7.5 min): -1.31 (inactive) | furin cleavage Z-score (15 min): -1.61 (inactive) | furin cleavage Z-score (30 min): 0.059 (inactive)

CAWLIRRRRSAGNASASA [FS-1180]
furin cleavage Z-score (7.5 min): 13.7 (active) | furin cleavage Z-score (15 min): 13.5 (active) | furin cleavage Z-score (30 min): 11.2 (active)

CARSTRDVQAAGNASASA [FS-3212]
furin cleavage Z-score (7.5 min): 6.84 (active) | furin cleavage Z-score (15 min): 7.38 (active) | furin cleavage Z-score (30 min): 6.15 (active)

CAWWRRRRRSAGNASASA [FS-1503]
furin cleavage Z-score (7.5 min): 12.2 (active) | furin cleavage Z-score (15 min): 12.2 (active) | furin cleavage Z-score (30 min): 8.61 (active)

CADLARHYKSAGNASASA [FS-982]
furin cleavage Z-score (7.5 min): 1.07 | furin cleavage Z-score (15 min): -0.538 (inactive) | furin cleavage Z-score (30 min): -1.88 (inactive)

CAYKGVWRVDAGNASASA [HC1168]
furin cleavage Z-score (7.5 min): -0.715 (inactive) | furin cleavage Z-score (15 min): -0.703 (inactive) | furin cleavage Z-score (30 min): 0.326 (inactive)

CAHFLSQTKQAGNASASA [HC946]
furin cleavage Z-score (7.5 min): -1.62 (inactive) | furin cleavage Z-score (15 min): -0.0771 (inactive) | furin cleavage Z-score (30 min): 0.398 (inactive)

CASTPCSAHYAGNASASA [HC2569]
furin cleavage Z-score (7.5 min): -0.833 (inactive) | furin cleavage Z-score (15 min): 0.198 (inactive) | furin cleavage Z-score (30 min): 0.946 (inactive)

CATTRVRRRSAGNASASA [FS-1100]
furin cleavage Z-score (7.5 min): 8.61 (active) | furin cleavage Z-score (15 min): 10.7 (active) | furin cleavage Z-score (30 min): 6.67 (active)

CAVFGPLWILAGNASASA [HC608]
furin cleavage Z-score (7.5 min): -0.487 (inactive) | furin cleavage Z-score (15 min): -1.14 (inactive) | furin cleavage Z-score (30 min): -0.989 (inactive)

CARRPRRVEAAGNASASA [FS-1921]
furin cleavage Z-score (7.5 min): 1.67 | furin cleavage Z-score (15 min): 1.82 | furin cleavage Z-score (30 min): 3.69 (active)

CARTPRSSSAAGNASASA [FS-2833]
furin cleavage Z-score (7.5 min): 0.99 (inactive) | furin cleavage Z-score (15 min): -0.243 (inactive) | furin cleavage Z-score (30 min): 2.32

CARRPQDVKFAGNASASA [HC169]
furin cleavage Z-score (7.5 min): -0.409 (inactive) | furin cleavage Z-score (15 min): -1.01 (inactive) | furin cleavage Z-score (30 min): -0.285 (inactive)

CARRPRQKEAAGNASASA [FS-2782]
furin cleavage Z-score (7.5 min): 0.0199 (inactive) | furin cleavage Z-score (15 min): -1.9 (inactive) | furin cleavage Z-score (30 min): -0.838 (inactive)

CARRPRRVIAAGNASASA [FS-2179]
furin cleavage Z-score (7.5 min): -0.112 (inactive) | furin cleavage Z-score (15 min): 2.08 | furin cleavage Z-score (30 min): 3.81 (active)

CARRPRHLSAAGNASASA [FS-1837]
furin cleavage Z-score (7.5 min): 5.27 (active) | furin cleavage Z-score (15 min): 4.94 (active) | furin cleavage Z-score (30 min): 5.51 (active)

CARRLRDQEAAGNASASA [FS-1781]
furin cleavage Z-score (7.5 min): 0.143 (inactive) | furin cleavage Z-score (15 min): -1.21 (inactive) | furin cleavage Z-score (30 min): -0.196 (inactive)

CARTPREVEAAGNASASA [FS-2467]
furin cleavage Z-score (7.5 min): 1.78 | furin cleavage Z-score (15 min): 1.61 | furin cleavage Z-score (30 min): 4.16 (active)

CAALMTGYTGAGNASASA [HC880]
furin cleavage Z-score (7.5 min): -1.03 (inactive) | furin cleavage Z-score (15 min): -2.97 (inactive) | furin cleavage Z-score (30 min): -0.313 (inactive)

CAEFVVCCSMAGNASASA [HC2127]
furin cleavage Z-score (7.5 min): -1.01 (inactive) | furin cleavage Z-score (15 min): 0.711 (inactive) | furin cleavage Z-score (30 min): -0.748 (inactive)

CASTNCSAHLAGNASASA [HC2521]
furin cleavage Z-score (7.5 min): 1.3 | furin cleavage Z-score (15 min): -0.319 (inactive) | furin cleavage Z-score (30 min): 0.484 (inactive)

CAESYSSMPPAGNASASA [HC1352]
furin cleavage Z-score (7.5 min): 0.813 (inactive) | furin cleavage Z-score (15 min): -0.573 (inactive) | furin cleavage Z-score (30 min): -0.906 (inactive)

CAMDVVCCSMAGNASASA [HC2106]
furin cleavage Z-score (7.5 min): -0.103 (inactive) | furin cleavage Z-score (15 min): -0.752 (inactive) | furin cleavage Z-score (30 min): -0.482 (inactive)

CARDWAHNGLAGNASASA [HC639]
furin cleavage Z-score (7.5 min): 0.358 (inactive) | furin cleavage Z-score (15 min): -0.707 (inactive) | furin cleavage Z-score (30 min): 0.626 (inactive)

CARGKRRREKAGNASASA [FS-2017]
furin cleavage Z-score (7.5 min): -0.00549 (inactive) | furin cleavage Z-score (15 min): -0.584 (inactive) | furin cleavage Z-score (30 min): -1.52 (inactive)

CARGKRHATKAGNASASA [FS-2015]
furin cleavage Z-score (7.5 min): 7.59 (active) | furin cleavage Z-score (15 min): 7.53 (active) | furin cleavage Z-score (30 min): 7.79 (active)

CARGKRQATAAGNASASA [FS-2016]
furin cleavage Z-score (7.5 min): 7.14 (active) | furin cleavage Z-score (15 min): 9.61 (active) | furin cleavage Z-score (30 min): 6.1 (active)

CAQRKRGGTAAGNASASA [WN1]
furin cleavage Z-score (7.5 min): -1.04 (inactive) | furin cleavage Z-score (15 min): 0.079 (inactive) | furin cleavage Z-score (30 min): -0.249 (inactive)

CARGKRYSYKAGNASASA [FS-2019]
furin cleavage Z-score (7.5 min): 0.222 (inactive) | furin cleavage Z-score (15 min): 0.712 (inactive) | furin cleavage Z-score (30 min): 1.19

CAGERCDLEDAGNASASA [HC485]
furin cleavage Z-score (7.5 min): 0.0125 (inactive) | furin cleavage Z-score (15 min): -0.597 (inactive) | furin cleavage Z-score (30 min): 0.387 (inactive)
